Many of the other results were omitted from the sample, so hits are more common in it than they were.
SF1 inhibitor – blocks the human nuclear receptor SF-1; Q13285; 65,000 compounds, 0.55% hits; AID 525; CHO-K1 Gal4-SF-1 LBD luciferase reporter; inhibition, % at 10 µM;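 active means inhibition above the mean inhibition of all tested compounds plus 3 SD, cut at about 48% in these data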;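 further: 0% = SF-1 transfected cells with DMSO and 100% = mock-transfected cells lacking SF-1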
Target sequence (Q13285 whole entry, looked up, the tested form may be a part): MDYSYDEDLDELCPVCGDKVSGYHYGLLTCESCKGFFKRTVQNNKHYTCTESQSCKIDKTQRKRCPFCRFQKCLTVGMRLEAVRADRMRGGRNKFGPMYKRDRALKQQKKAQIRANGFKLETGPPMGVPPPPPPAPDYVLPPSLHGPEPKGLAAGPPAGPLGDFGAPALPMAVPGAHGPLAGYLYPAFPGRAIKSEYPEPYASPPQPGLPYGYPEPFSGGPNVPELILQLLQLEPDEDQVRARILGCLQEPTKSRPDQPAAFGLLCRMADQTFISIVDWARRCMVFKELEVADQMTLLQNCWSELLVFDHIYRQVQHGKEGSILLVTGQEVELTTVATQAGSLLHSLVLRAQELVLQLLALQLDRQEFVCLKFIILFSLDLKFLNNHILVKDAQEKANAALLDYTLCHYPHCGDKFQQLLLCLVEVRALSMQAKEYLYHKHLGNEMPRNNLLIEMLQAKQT
* = called active by the depositor.

SMILES	SF1 inhibitor
COc1cccc(-n2nnnc2SCC(=O)Nc2cccc(C)n2)c1	1
Cc1cc(NC(=O)c2ccc3c(c2)OCO3)no1	-60
O=C(Nc1ccc(F)c(F)c1)c1ccc2c(c1)OCO2	-66
O=C(NCCc1ccccc1)c1cc(-c2ccc3c(c2)OCO3)on1	-8
c1ccc(-c2noc(C34CC5CC(CC(C5)C3)C4)n2)nc1	-86
CCOC(=O)C1CCN(c2cc(=O)n(C3CCCCC3)c(=O)[nH]2)CC1	-12
COc1ccc(C(c2sc3nc(C)nn3c2O)N2CCC3(CC2)OCCO3)cc1 (stereo unspecified)	-4
O=C(COc1ccccc1)Nc1ccc(-c2nnc(-c3ccco3)o2)cc1	-66
CCC(NC(=O)Nc1nnc(C(F)(F)F)s1)(C(F)(F)F)C(F)(F)F	94*
O=C(NCCC1=CCCCC1)NC1CCCCC1	-20
COc1ccc(-n2c(C)cc(C(=O)Cn3c(NCCO)nc4ccccc43)c2C)cc1	-10
Cc1c(-c2nc(N)nc(Nc3ccccc3)n2)oc2ccccc12	-162
CS(=O)(=O)c1nc(-c2cccs2)cc(C(F)(F)F)n1	70*
CCOc1ccc(C)cc1S(=O)(=O)Nc1cccnc1	-12
CCCn1nc(Oc2nc(SC)nc(N(C)C)n2)ccc1=O	-8
CCOC(=O)C1CCN(C(=O)CN(c2cccc(OC)c2)S(=O)(=O)c2ccccc2)CC1	-1
Cn1c(=O)c2c(nc(NCc3ccco3)n2C/C=C/c2ccccc2)n(C)c1=O	53*
COC(=O)c1sc(NC(=O)CSc2nnnn2-c2ccc(C)cc2C)nc1C	22
Cc1ccc(-c2nnn(CC(=O)N(Cc3ccco3)C(C(=O)NC(C)(C)C)c3cccs3)n2)o1 (stereo unspecified)	14
CN(C)C(=O)N1CCCC(C(=O)NCc2ccccc2)C1 (stereo unspecified)	-2
O=C(CCNS(=O)(=O)c1cccc2nonc12)NC1CCCc2ccccc21 (stereo unspecified)	5
CCOC(=O)c1c(N)sc(C(=O)Nc2ccc3c(c2)OCO3)c1C	53*
CCOC(=O)N1CCC(NC(=O)c2cnn3c(C(F)(F)F)cc(-c4cccc(OC)c4)nc23)CC1	2
CCN1CCN(c2ncnc3c2cnn3-c2ccccc2)CC1	-56
CC1=C(c2ccc(C)cc2)S(=O)(=O)N(CC(=O)O)C1=O	3
SMILES	SF1 inhibitor
O=C(Nc1nccs1)c1ccc(NC(=O)c2ccco2)cc1	-56
COc1cc(C2C(C#N)=C(N)Oc3cc(N(C)C)ccc32)cc2c1OCO2 (stereo unspecified)	59*
Cc1ccc(C)c(S(=O)(=O)c2c(N)n(/N=C/c3ccco3)c3nc4ccccc4nc23)c1	15
O=C(O)C1CC=CCC1C(=O)Nc1ccc(S(=O)(=O)N2CCCc3ccccc32)cc1 (stereo unspecified)	-12
Cc1ccc(N2C(=O)c3ccccc3C2O)nc1 (stereo unspecified)	56*
Cc1cc(NS(=O)(=O)c2ccccc2)n(-c2ccccc2)n1	1
CC(=O)c1ccc(OCC(O)CN2CCN(Cc3ccc4c(c3)OCO4)CC2)cc1 (stereo unspecified)	-27
CCOC(=O)c1c(N)sc2c1CCS(=O)(=O)C2	5
c1coc(-c2nnc(NC3=NCCC3)o2)c1	-61
c1ccc2c(c1)CCN(c1nc3cc4c(cc3s1)OCCO4)C2	60*
O=C(NC1CC1)c1ccc(-c2nc3ccccc3s2)s1	79*
c1ccc(Cn2c(-c3ccco3)nc3nc4ccccc4nc32)cc1	-82
Cc1c(C(=O)Nc2ccccc2)sc2nc(-c3ccccc3)cn12	-54
O=C(NCc1ccccn1)c1ccc2ccccc2n1	-4
Nc1ncnc2c1ncn2C1CCC(CO)C(O)C1 (stereo unspecified)	-1
COc1ccc(N(C)S(=O)(=O)c2c(C)[nH]c(=O)[nH]c2=O)cc1	-4
COCCn1c(C2CCCCC2)nc2sc3ccccc3c(=O)c2c1=O	-2
O=C(CCN1C(=O)C2CC=C(Cl)CC2C1=O)N1CCCCC1 (stereo unspecified)	-3
O=C1c2ccccc2C(=O)N1CCCSc1nc2ccccc2o1	2
COc1ccc(-c2noc(-c3ccco3)n2)cc1OC	-50
CCOC(=O)N1CCC(NC(=O)C2CCCN(S(=O)(=O)c3cccnc3)C2)CC1 (stereo unspecified)	6
COc1cccc2cc(C(=O)C3=C(O)C(=O)N(CCN4CCOCC4)C3c3cccs3)oc12 (stereo unspecified)	13
Cc1c(NC(=O)CCC2CCCCC2)c(=O)n(-c2ccccc2)n1C	-10
CCN=C1SC(C(=O)Nc2cccc(OCC)c2)CC(=O)N1CC (stereo unspecified)	24
C=CCNC(=O)NS(=O)(=O)c1ccc(C)cc1	4
SMILES	SF1 inhibitor
COc1ccc2[nH]c3nc(SC(C)C)nnc3c2c1	63*
O=C(c1ccc(Cl)cc1)N1CCCCC(Sc2nnc(-c3ccc4c(c3)OCO4)o2)C1=O (stereo unspecified)	89*
O=C(OC(C(=O)NCc1ccc2c(c1)OCO2)c1ccc(Cl)cc1)c1ccco1 (stereo unspecified)	5
CC(CCc1ccccc1)NC(=O)C1CCN(C(=O)c2sccc2-n2cccc2)CC1 (stereo unspecified)	8
CN(C)c1ccc(-c2nn3c(-c4cccnc4)nnc3s2)cc1	4
CC(=O)C1(C)OC(N)=C(C#N)C(c2ccccc2)C1(C#N)C#N (stereo unspecified)	9
Cn1c(=O)c2cn3c(c2n(C)c1=O)C(c1ccccc1)CC(c1ccccc1)=N3 (stereo unspecified)	-8
O=C(CN1CCN(c2ccccn2)CC1)Nc1cccc(C(F)(F)F)c1	16
COc1ccccc1CC1(C)NC(=O)N(CC(=O)N2CC(C)OC(C)C2)C1=O (stereo unspecified)	4
O=C(NC1=NCCS1)C1COc2ccccc2O1 (stereo unspecified)	66*
CCOc1ccc(C2=Nn3c(nnc3-c3ccccc3OC)SC2)cc1	73*
CCOc1ccc(S(=O)(=O)N2CCN(S(=O)(=O)c3ccc(OCC)cc3)C(C)C2)cc1 (stereo unspecified)	-7
Cn1c(N)c(C(=O)CSc2nc3ccccc3n2-c2ccccc2)c(=O)n(C)c1=O	-13
COc1ccc2nc(NC(=O)c3ccc(-n4nc(C)cc4C)cc3)sc2c1	15
Cc1cc2c(c(=O)n1CCCn1ccnc1)C(c1ccco1)C(C#N)=C(N)O2 (stereo unspecified)	5
COc1cc(C)nc(Oc2ccc(=O)[nH]n2)n1	-5
CCn1cc(Br)c(C(=O)Nc2ccc(F)c(Cl)c2)n1	-35
Clc1ccc(-n2ncc3c(NCc4cccs4)ncnc32)cc1	-74
Cc1ccc(-c2nc(CS(=O)CC(=O)NCc3ccccn3)c(C)o2)cc1 (stereo unspecified)	-1
CC(=O)c1c(NCCc2ccccc2)cc(C)oc1=O	8
CCc1ccc2oc(-c3cc(N)cc(C)c3O)nc2c1	-39
CC1(C)CC(=O)c2cnc(NCc3ccco3)nc2C1	1
Cc1ccccc1-n1c(=O)cc(N2CCCCCC2)[nH]c1=O	-7
CCN1C(=O)CC(C(=O)NC)SC1=Nc1cc(Cl)c(O)c(Cl)c1 (stereo unspecified)	10
CC(C)OC(=O)CSc1nnnn1-c1ccc2c(c1)OCCO2	-69
SMILES	SF1 inhibitor
CCn1c(CNC(=O)c2ccc3c(c2)OCO3)nnc1SCC(=O)Nc1cc(C)ccc1OC	4
CCN(CC)C(=O)CSc1ncnc2c(-c3cccs3)nsc12	-68
Cc1ccc(-n2c(=O)cc(N3CCCCCC3)[nH]c2=O)cc1	-6
O=C(CN1C(=O)CSC1=O)Nc1ccc(F)c(F)c1F	4
OC1CCCCC1Sc1nc2ccccc2s1 (stereo unspecified)	-59
CCCCOC(=O)c1[nH]c2c(c1C)C(=O)CC(c1cc(OC)c(OC)c(OC)c1)C2 (stereo unspecified)	54*
CC(=O)CC1OC(=O)C(Br)=C1NCc1ccccc1 (stereo unspecified)	79*
CCOCCCNC(=O)CCS(=O)(=O)Cc1ccc(C)cc1	18
CN(CC(=O)N1CCN(c2ccccc2)CC1)S(=O)(=O)c1cnc[nH]1	6
CC(C)(C)c1ccc(-c2cc(N)n[nH]2)cc1	48*
